Among the data in PubChem BioAssay are z-score and composite z-score values, retold here.

Activity calls are given as the source filed them.

Test [1] can be described thus: optical density shifts of acrAB sulA E. coli – strain DRC41, OD650, 48 h, E. coli filamentation inducer project, primary screen (AID 1152).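 Also: E. coli MC1000 strain DRC41 lacking acrAB efflux pump and sulA.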 As to conditions: higher = more signal, called active from +8 up or from −8 down.
The nature of test [2]: probe aLefty1 binding on compound microarray – biochemical, small-molecule microarray, 635/667 nm fluorescence, primary screen (AID 1153).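 Also: score merges spot fluorescence with signal-to-noise ratio from the scanned slide images.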 As to conditions: higher = more signal.
The nature of test [3]: plasmodial surface anion channel blockers, osmotic lysis – cell-based, P. falciparum Indochina, OD700, 1 h, primary screen (AID 1154). As to conditions: P. falciparum Indochina infected RBC osmotic lysis, higher = more signal, called active from +8 up or from −8 down.
A short description of test [4]: plasmodial surface anion channel blockers, osmotic lysis – cell-based, P. falciparum Indochina, OD700, 2 h, primary screen (AID 1155).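 Also: lysis reports solute entry through the parasite surface anion channel PSAC.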 The settings on record: P. falciparum Indochina infected erythrocytes, higher = more signal, called active from +8 up or from −8 down.
A short description of test [5]: changes in parasitized red cell lysis, either direction – P. falciparum Indochina, OD700, 3 h, PSAC antagonist project, primary screen (AID 1156). As to conditions: P. falciparum-infected erythrocytes, osmotic lysis, higher = more signal, called active from +8 up or from −8 down.
Test [6] can be described thus: plasmodial surface anion channel blockers, osmotic lysis – cell-based, P. falciparum Indochina, OD700, 18 h, primary screen (AID 1157). The settings on record: P. falciparum Indochina infected erythrocytes, osmotic lysis OD700, 18 h; higher = more signal, called active from +8 up or from −8 down.
The nature of test [7]: S6 kinase pathway phospho-S6 level changes – cell-based, A549, cytoblot, luminescence, serum-stimulated, primary screen (AID 1158).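 Also: serum-stimulated A549 lung adenocarcinoma cells; signal is phosphorylated S6 detected by cytoblot immunostaining with HRP secondary.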 The settings on record: 5 h, higher = more signal.
Test [8] deals with NADPH oxidase 2 (Homo sapiens) (UniProt P04839). The experiment in a line: compounds shifting NOX2 Amplex Red fluorescence – cell-based, HEK293-NOX2, PMA-stimulated, NOX inhibitor project, primary screen (AID 1159). Also: test concentration not given here. The settings on record: 45 min, higher = more signal, called active from +8 up or from −8 down.
NADPH oxidase 2 (Homo sapiens), sequence (P04839 whole entry, looked up): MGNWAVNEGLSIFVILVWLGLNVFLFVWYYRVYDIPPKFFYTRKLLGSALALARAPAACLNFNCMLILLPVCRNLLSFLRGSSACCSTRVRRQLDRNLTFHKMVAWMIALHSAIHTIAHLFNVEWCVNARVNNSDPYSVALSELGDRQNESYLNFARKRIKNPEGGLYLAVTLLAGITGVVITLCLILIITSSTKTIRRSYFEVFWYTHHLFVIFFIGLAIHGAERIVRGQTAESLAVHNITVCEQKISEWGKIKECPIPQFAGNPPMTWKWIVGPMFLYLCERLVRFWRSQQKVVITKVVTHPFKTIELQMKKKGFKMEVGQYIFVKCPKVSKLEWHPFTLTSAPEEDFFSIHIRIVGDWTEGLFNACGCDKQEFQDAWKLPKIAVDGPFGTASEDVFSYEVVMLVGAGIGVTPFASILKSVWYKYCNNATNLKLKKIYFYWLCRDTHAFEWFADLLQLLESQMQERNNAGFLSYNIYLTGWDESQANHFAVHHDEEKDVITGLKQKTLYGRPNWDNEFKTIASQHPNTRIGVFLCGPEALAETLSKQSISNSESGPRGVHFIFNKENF
For test [9], the target named is NADPH oxidase 4 (Homo sapiens) (UniProt Q9NPH5). The test can be described thus: compounds shifting NOX4 Amplex Red fluorescence – cell-based, HEK293-NOX4, tetracycline-induced, NOX inhibitor project, primary screen (AID 1160). As to conditions: HEK293-NOX4, Amplex Red H2O2 fluorescence, 45 min; higher = more signal, called active from +8 up or from −8 down.
NADPH oxidase 4 (Homo sapiens), sequence (Q9NPH5 whole entry, looked up): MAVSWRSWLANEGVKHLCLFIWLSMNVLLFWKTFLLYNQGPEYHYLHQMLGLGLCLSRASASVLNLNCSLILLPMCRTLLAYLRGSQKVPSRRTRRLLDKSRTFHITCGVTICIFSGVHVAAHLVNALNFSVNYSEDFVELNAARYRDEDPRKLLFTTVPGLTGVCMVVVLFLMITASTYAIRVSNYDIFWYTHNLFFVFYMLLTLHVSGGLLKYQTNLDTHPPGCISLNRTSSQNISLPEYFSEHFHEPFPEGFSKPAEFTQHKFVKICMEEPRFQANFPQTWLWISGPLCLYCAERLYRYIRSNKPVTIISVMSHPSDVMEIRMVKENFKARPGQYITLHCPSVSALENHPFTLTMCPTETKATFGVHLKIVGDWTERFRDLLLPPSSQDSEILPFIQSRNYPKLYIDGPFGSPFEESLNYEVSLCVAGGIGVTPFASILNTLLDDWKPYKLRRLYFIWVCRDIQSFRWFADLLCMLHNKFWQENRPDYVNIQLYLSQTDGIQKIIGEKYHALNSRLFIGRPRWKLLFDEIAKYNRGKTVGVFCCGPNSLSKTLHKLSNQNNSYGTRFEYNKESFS
In test [10] the target is NADPH oxidase 5 (Homo sapiens) (UniProt Q96PH1). The test can be described thus: compounds shifting NOX5 Amplex Red fluorescence – cell-based, HEK293-NOX5, NOX inhibitor project, primary screen (AID 1161). The settings on record: HEK293-NOX5, ionomycin, 45 min, higher = more signal.
NADPH oxidase 5 (Homo sapiens), sequence (Q96PH1 whole entry, looked up): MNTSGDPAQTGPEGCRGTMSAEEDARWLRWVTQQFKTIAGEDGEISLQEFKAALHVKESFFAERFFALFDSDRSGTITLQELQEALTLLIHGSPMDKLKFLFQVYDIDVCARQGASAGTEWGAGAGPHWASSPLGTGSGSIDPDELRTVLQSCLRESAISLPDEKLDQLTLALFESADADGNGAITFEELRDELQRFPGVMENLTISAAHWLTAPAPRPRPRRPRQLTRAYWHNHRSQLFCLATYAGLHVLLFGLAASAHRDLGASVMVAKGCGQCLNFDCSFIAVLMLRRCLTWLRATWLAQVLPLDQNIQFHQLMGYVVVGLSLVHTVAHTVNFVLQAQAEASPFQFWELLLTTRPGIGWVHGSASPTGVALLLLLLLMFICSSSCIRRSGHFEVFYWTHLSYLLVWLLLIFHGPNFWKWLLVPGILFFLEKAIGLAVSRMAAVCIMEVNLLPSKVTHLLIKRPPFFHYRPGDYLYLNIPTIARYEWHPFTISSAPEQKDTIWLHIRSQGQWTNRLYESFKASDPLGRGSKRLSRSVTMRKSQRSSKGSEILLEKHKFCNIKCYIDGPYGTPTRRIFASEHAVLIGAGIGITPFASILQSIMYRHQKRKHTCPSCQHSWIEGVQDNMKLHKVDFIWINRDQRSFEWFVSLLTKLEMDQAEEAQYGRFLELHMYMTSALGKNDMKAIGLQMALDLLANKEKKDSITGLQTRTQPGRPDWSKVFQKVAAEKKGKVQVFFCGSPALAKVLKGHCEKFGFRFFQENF
Test [11] is described as follows: compound effects on lung adenocarcinoma cell viability – A549, calcein-AM fluorescence, 48 h, basal, profiling panel (AID 1162). Also: test concentration not given here. As to conditions: higher = more signal.
Test [12] is described as follows: compound effects on differentiated 3T3-L1 adipocyte viability – cell-based, 3T3-L1 adipocytes, calcein-AM fluorescence, 48 h, basal, profiling panel (AID 1163). Also: test concentration not given here. The settings on record: 3T3-L1 adipocytes viability, higher = more signal.
Test [13] in a line: compound effects on hepatocellular carcinoma cell viability – HepG2, calcein-AM fluorescence, 48 h, basal, profiling panel (AID 1164). Also: test concentration not given here. The settings on record: higher = more signal.
A short description of test [14]: compound effects on multiple myeloma cell viability – MM1S, calcein-AM fluorescence, 48 h, basal, profiling panel (AID 1165).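 Also: viability of MM1S multiple myeloma cells under basal unstimulated conditions; test concentration not given here.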 The settings on record: higher = more signal.
The nature of test [15]: calcein-AM signal in unstimulated myeloma cells – cell-based, calcein-AM fluorescence, 48 h, PK04 Diversity Set, profiling panel (AID 1166).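 Also: cells grown under basal conditions without added stimulus; test concentration not given here.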 As to conditions: RPMI8226 myeloma viability, higher = more signal.
Test [16] in a line: JC-1 mitochondrial signal, unstimulated HepG2 cells – cell-based, JC-1 fluorescence, 24 h, 100 nL compound, profiling panel (AID 1167). Also: test concentration not given here. As to conditions: HepG2 mitochondrial potential, higher = more signal.
Test [17] can be described thus: JC-1 mitochondrial signal, unstimulated adipocytes – cell-based, JC-1 fluorescence, 3T3-L1 adipocytes, 24 h, 100 nL compound, profiling panel (AID 1168). Also: test concentration not given here. The settings on record: JC-1 mitochondrial fluorescence, higher = more signal, called active from +8 up or from −8 down.
Test [18] in a line: JC-1 mitochondrial signal, unstimulated myeloma cells – cell-based, JC-1 fluorescence, RPMI8226, 24 h, 100 nL compound, profiling panel (AID 1169). Also: test concentration not given here. The settings on record: JC-1 mitochondrial potential fluorescence, higher = more signal.
Test [19] can be described thus: JC-1 mitochondrial signal, unstimulated MM1S myeloma – cell-based, JC-1 fluorescence, 24 h, 100 nL compound, profiling panel (AID 1170). Also: test concentration not given here. The settings on record: MM1S mitochondrial potential, higher = more signal.
A short description of test [20]: resazurin metabolic signal in A549 cells – cell-based, resazurin fluorescence, 24 h, PK04 Diversity Set, profiling panel (AID 1171). Also: test concentration not given here. The settings on record: A549 viability, higher = more signal, called active from +8 up or from −8 down. For orientation: Alamar Blue is a resazurin reagent that responds to reducing activity.

As for `CC1CC/C=C\[C@H]2OC34C=CCN(Cn5nnc6ccccc65)C(=O)[C@H]3N(CCCCCCO)C(=O)[C@@H]4C2C(=O)O1` (stereo not given in full), the z-score in test [1] was 0.699 (inactive); in test [3], 0.59 (inactive); in test [4], -0.139 (inactive); in test [5] it was -0.248 (inactive); in [6], 0.527 (inactive); in [7], 1.2. Moreover, the z-score was 1.02 (inactive) in [8]; 0.515 (inactive) in [9]; 2.37 in test [10]; 0.264 in test [11]; -0.0662 in [12]; 0.91 in test [13]. Besides, the z-score in test [14] is 1.95; in [15] it was 0.456; in [16], 1.63; in test [17] it was 0.53 (inactive); in test [18], 0.8; in test [19], -0.657. Besides, the z-score in test [20] is 0.0188 (inactive). The compound also registered a composite z-score in [2] of 0.0999.
As to `O=C1O[C@@H](c2ccccc2)[C@@H](c2ccccc2)N2[C@@H](c3ccc(OCCO)cc3)[C@]3(C(=O)Nc4ccc(C#CC5(O)CCCCCC5)cc43)[C@@H](C(=O)Nc3nc4ccccc4s3)[C@H]12`, the z-score in test [1] was 0.219 (inactive); in test [3], 2.63 (inactive); in test [4] it was 1.76 (inactive); in test [5], 0.626 (inactive); in test [6] it was 1.96 (inactive); in test [7] it was 0.693. Further, the z-score in [8] was 1.2 (inactive); in test [9], -1.33 (inactive); in [10], 0.52; in test [11], 0.324; in test [12] it was 1.33; in test [13] it was 0.667. Besides, the z-score in test [14] is -1.64; in [15] it was -1.79; in test [16], -3.13; in [17] it was -0.456 (inactive); in test [18] it was -0.805; in test [19], -0.344. Besides, the z-score in test [20] is 0.524 (inactive). Further, the composite z-score in test [2] is -0.0061.
Take `CN1C(=O)C2C(C3CC3)C=C3CN(Cc4cccc(Cl)c4)[C@@H]([C@@H](O)Cc4ccccc4)C3C2C1=O` (stereo not given in full): the z-score in test [1] was 1.14 (inactive); in [3], 8.18 (active); in test [4] it was 1.25 (inactive); in test [5], 1.57 (inactive); in test [6] it was 0.918 (inactive); in [7], 0.775. The z-score in [8] was -0.38 (inactive); in test [9], 0.0765 (inactive); in test [10], 0.168; in test [11], 1.19; in test [12] it was 0.638; in [13], 0.506. The z-score in test [14] was -1.81; in test [15] it was -2.67; in [16] it was 1.24; in [17], -0.424 (inactive); in [18] it was -0.426; in [19], -0.939. In test [20], the z-score was 0.43 (inactive). Further, the composite z-score in test [2] worked out at 0.2.
Regarding `CC(C)=CCCC(C)=CC(O)C1C=CC2C(=O)NC(=O)C2N1Nc1ccccn1` (stereo not given), the z-score was -0.255 (inactive) in test [1]; 0.494 (inactive) in test [3]; -0.531 (inactive) in test [4]; -0.725 (inactive) in [5]; -1.94 (inactive) in test [6]; 0.585 in test [7]. Also, the z-score in test [8] is -0.637 (inactive); in test [9] it was -1.61 (inactive); in test [10] it was -0.467; in test [11] it was 0.531; in [12] it was -0.446; in [13], 1.29. Further, the z-score was 0.617 in test [14]; 0.586 in [15]; -0.23 in test [16]; -0.503 (inactive) in [17]; 0.333 in test [18]; 0.0809 in test [19]. In addition, the z-score in test [20] is -1.39 (inactive). This compound gave a composite z-score in test [2] of -0.864.
Take `COc1ccc(C(O)C2C=CC3C(=O)NC(=O)C3N2Nc2ccc(Cl)cc2Cl)c2ccccc12` (stereo not given): the z-score in [1] is -0.866 (inactive); in [3], 2.37 (inactive); in test [4], 1.44 (inactive); in test [5], -0.46 (inactive); in test [6] it was 1.78 (inactive); in [7], -0.101. Also, the z-score in test [8] is -0.0689 (inactive); in test [9], -5.63 (inactive); in [10], -1.58; in test [11], -1.88; in [12], 0.0133; in [13], -2.36. Further, the z-score was -3.8 in test [14]; -3.99 in [15]; -3.88 in test [16]; 0.564 (inactive) in [17]; -1.1 in test [18]; 0.533 in test [19]. In addition, in test [20], the z-score is -1.29 (inactive). The compound further yielded a composite z-score in test [2] of 0.379.
With `C=CC[C@]1(C(=O)NCC(O)CO)COC(c2ccc(OCCCO)cc2)=N1` (stereo not given in full), the z-score in test [1] was -0.353 (inactive); in [3], 3.8 (inactive); in test [4], 0.203 (inactive); in test [5], 0.99 (inactive); in test [6], 0.545 (inactive); in test [7], 0.18. For the same compound, the z-score in test [8] is -0.261 (inactive); in test [9], 0.914 (inactive); in test [10], 0.462; in test [11], -0.188; in [12], -0.191; in [13] it was -0.323. For the same compound, the z-score in test [14] was -0.244; in test [15], 0.146; in test [16], -0.512; in test [17] it was -0.604 (inactive); in test [18], 0.00774; in test [19], -0.307. Besides, the z-score in test [20] was -0.106 (inactive). Besides, the composite z-score in test [2] is 0.174.
Consider `C=CC1c2cc(O)c(OC)cc2CCN1C` (stereo not given), for which the z-score in test [1] is -0.664 (inactive); in [3] it was 0.994 (inactive); in test [4] it was -0.152 (inactive); in [5], -0.969 (inactive); in test [6] it was -0.214 (inactive); in test [7], -0.466. Also, the z-score in test [8] is -4.27 (inactive); in [9] it was -2.63 (inactive); in [10], -3.08; in test [11], -1.24; in test [12] it was 0.281; in test [13], 0.0372. The z-score is 0.121 in test [14]; 0.212 in test [15]; -1.17 in test [16]; -0.82 (inactive) in [17]; 0.222 in [18]; -0.67 in test [19]. Besides, in test [20], the z-score is -0.535 (inactive). The compound also came in with a composite z-score in test [2] of -0.101.
